The nature of test [1]: antimalarial activity against Dd2 strain (AID 2302;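 active = growth inhibition above 50% at the single 2 µM test dose, taken to imply half-maximal potency below 2 µM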;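 also: 0% = DMSO untreated growth and 100% = chloroquine plus artemisinin killed control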). The note with it: P. falciparum Dd2 in RBCs, LDH growth readout, 72 h; at 2 µM; stronger effect = higher value.
The nature of test [2]: HepG2 cytotoxicity, primary screen, cytotoxicity control for P. falciparum antimalarial project, cell-based, ATP luminescence (AID 2303;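 active = inhibition above 50%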;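 also: 0% = DMSO wells and 100% = digitonin-killed cells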). The conditions noted are these: HepG2 viability, 24-48 h, at 10 µM, stronger effect = higher value.
For test [3], the target named is L-lactate dehydrogenase (Plasmodium falciparum (isolate CDC / Honduras)) (UniProt Q27743). In words: PfLDH activity inhibition – cell lysate, 3D7 strain, counter-screen for P. falciparum growth inhibition project (AID 2304).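 Also: 0% = vehicle and 100% = reference inhibitor.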 The conditions noted are these: P. falciparum 3D7 crude extract, LDH APAD/NBT absorbance; at 2 µM; stronger effect = higher value.
A short description of test [4]: inhibition of 3D7 malaria parasite growth – strain 3D7 (AID 2306).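 Also: 0% = DMSO wells and 100% = chloroquine plus artemisinin control wells.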 The note with it: P. falciparum 3D7 erythrocytic growth, LDH absorbance, 72 h; at 2 µM; stronger effect = higher value.
In test [5] the target is Calcium-dependent protein kinase 1 (Plasmodium falciparum (isolate 3D7)) (UniProt P62344). The test is described as follows: PfCDPK1 kinase inhibitors, biochemical, TCAMS library (AID 1159585; cut-off not given, nearly all actives have IC50 up to about 0.98 µM;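 also: inhibitors leave more ATP so luminescence rises with inhibition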). The note with it: recombinant PfCDPK1, Kinase-Glo ATP depletion luminescence. In general terms: Kinase-Glo reads ATP consumption through a luciferase reaction.
Test [6] concerns the target Plasmodium falciparum protein kinase 6 (PK6, PF3D7_1337100) (UniProt Q8IDW1). In words: PfPK6 kinase inhibitors, biochemical, TCAMS library (AID 1159586). The conditions noted are these: recombinant PfPK6, Kinase-Glo ATP depletion luminescence.
Test [7] deals with Protein kinase 7 (PK7), Plasmodium falciparum 3D7 (PF3D7_0213400) (UniProt Q7YTF7). The test is described as follows: inhibition of Plasmodium PK7 catalytic activity – biochemical, TCAMS antimalarial set, Kinase-Glo luminescence (AID 1159587). The conditions noted are these: recombinant PfPK7, Kinase-Glo ATP depletion luminescence.
The target in test [8] is Calcium-dependent protein kinase 4 (Plasmodium falciparum (isolate 3D7)) (UniProt Q8IBS5). In words: PfCDPK4 kinase inhibitors, biochemical, TCAMS library (AID 1159588; cut-off not given, nearly all actives have IC50 up to about 0.91 µM). The conditions noted are these: recombinant PfCDPK4, Kinase-Glo ATP depletion luminescence.

Values without a mark were called inactive. For part of these data: Potency and affinity values are given separately. Calls of active or inactive are those of the source. Unless noted, no rule for the calls is given here. Residues, ends and D or L forms follow the SMILES beside them. *: point of attachment. Octanoyl = CCCCCCCC(=O)*

The results in this text go back to PubChem BioAssay.

Sequence of Protein kinase 7 (PK7), Plasmodium falciparum 3D7 (PF3D7_0213400) (Q7YTF7 1-343): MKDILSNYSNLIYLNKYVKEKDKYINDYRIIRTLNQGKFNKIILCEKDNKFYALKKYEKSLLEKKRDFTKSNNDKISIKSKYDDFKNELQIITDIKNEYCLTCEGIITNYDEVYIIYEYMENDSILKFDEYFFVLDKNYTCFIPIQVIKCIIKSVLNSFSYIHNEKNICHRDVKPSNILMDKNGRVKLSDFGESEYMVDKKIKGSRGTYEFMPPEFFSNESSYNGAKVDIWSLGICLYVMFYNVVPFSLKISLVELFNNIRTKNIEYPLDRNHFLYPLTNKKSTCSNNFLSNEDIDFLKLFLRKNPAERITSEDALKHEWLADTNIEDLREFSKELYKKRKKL
Sequence of Calcium-dependent protein kinase 4 (Plasmodium falciparum (isolate 3D7)) (Q8IBS5 whole entry, looked up): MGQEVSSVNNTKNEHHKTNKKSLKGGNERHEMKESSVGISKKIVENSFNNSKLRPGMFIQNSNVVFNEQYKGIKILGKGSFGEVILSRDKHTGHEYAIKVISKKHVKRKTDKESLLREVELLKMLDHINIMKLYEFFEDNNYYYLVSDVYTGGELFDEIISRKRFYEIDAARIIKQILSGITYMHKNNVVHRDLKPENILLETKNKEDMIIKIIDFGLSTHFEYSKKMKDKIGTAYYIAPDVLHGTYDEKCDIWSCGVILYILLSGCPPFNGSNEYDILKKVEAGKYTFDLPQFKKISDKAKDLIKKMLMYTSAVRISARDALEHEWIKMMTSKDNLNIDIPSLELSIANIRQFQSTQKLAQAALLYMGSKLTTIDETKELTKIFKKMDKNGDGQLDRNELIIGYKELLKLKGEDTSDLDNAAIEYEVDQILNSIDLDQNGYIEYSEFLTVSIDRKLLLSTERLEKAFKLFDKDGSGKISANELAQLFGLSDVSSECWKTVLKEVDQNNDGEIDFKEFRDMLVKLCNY
Sequence of L-lactate dehydrogenase (Plasmodium falciparum (isolate CDC / Honduras)) (Q27743 whole entry, looked up): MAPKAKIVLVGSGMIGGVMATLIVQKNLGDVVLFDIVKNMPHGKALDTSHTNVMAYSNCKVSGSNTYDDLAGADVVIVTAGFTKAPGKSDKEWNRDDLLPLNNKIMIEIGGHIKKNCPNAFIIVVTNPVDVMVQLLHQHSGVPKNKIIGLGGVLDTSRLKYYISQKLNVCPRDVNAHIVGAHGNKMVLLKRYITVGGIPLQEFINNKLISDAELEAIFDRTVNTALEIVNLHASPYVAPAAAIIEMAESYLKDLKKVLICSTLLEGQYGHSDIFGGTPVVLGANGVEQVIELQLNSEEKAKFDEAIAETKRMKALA
Sequence of Calcium-dependent protein kinase 1 (Plasmodium falciparum (isolate 3D7)) (P62344 whole entry, looked up): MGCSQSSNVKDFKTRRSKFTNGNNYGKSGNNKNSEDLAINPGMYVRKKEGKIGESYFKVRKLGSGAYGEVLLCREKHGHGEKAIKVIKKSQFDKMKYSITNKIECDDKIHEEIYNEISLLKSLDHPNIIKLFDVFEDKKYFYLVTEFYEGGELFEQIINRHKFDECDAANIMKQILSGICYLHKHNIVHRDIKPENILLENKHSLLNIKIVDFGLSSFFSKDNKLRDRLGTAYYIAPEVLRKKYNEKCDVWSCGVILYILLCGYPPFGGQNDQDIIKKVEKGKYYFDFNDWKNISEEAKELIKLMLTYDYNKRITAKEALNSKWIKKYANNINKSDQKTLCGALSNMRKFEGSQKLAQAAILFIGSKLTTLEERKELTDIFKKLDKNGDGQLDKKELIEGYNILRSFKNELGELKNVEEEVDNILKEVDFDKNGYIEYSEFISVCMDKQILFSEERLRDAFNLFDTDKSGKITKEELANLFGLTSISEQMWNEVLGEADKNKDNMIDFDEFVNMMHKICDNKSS
Sequence of Plasmodium falciparum protein kinase 6 (PK6, PF3D7_1337100) (Q8IDW1 1-305): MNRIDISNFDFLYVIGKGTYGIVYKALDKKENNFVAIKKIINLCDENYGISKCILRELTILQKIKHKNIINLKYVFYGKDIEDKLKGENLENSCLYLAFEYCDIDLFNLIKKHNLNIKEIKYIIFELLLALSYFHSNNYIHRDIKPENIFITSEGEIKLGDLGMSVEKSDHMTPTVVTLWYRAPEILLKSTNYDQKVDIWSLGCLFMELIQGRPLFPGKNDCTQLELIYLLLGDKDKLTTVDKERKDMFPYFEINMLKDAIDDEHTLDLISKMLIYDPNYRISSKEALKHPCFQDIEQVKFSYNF

For orientation: inhibition means the relative decrease from the control value, in per cent. Consider `COc1cccc(Nc2nnc(SCC(=O)NNC(=O)c3ccccn3)s2)c1`, for which the growth inhibition in test [1] is 95% (active); in test [4], 99% (active). For the same compound, the inhibition in test [2] was 52% (active); in test [3], -1%. The outcome in test [5], in test [6], in test [7] and in test [8] was inactive.

For `O=C(c1ccc(-c2ccc(-c3nc4ccccc4[nH]3)s2)cc1)N1CCCCC1CN1CCC(O)C1` (centres undefined), the values for the growth inhibition in test [1] and in test [4] were 55% (active) and 84% (active), respectively. In addition, the inhibition was 18% in test [2] and 2% in test [3]. Moreover, the outcome in test [5], in test [6], in test [7] and in test [8] was inactive.

In the case of `NC(=O)c1cccc(C(=O)Nc2cccc(-c3ccc(-c4nc5ccc(C(F)(F)F)cc5[nH]4)cc3)c2)c1`, the results for the growth inhibition in test [1] and in test [4] were 78% (active) and 100% (active), respectively. The inhibition in test [2] is 83% (active); in test [3] it was -1%. Further, the outcome in test [5], in test [6], in test [7] and in test [8] was inactive.

On to `CCCCCCCCc1c(C)[nH]c(C)c(I)c1=O`, for which the growth inhibition in test [1] is 77% (active); in test [4], 91% (active). Besides, the values for the inhibition in test [2] and in test [3] were 5% and 4%, respectively. Besides, the result in test [5], in test [6], in test [7] and in test [8] was inactive.

In the case of `CC(NC(C)c1cccc(Cl)c1)C(=O)Nc1cc(C(F)(F)F)ccc1N1CCOCC1` (centres undefined), the growth inhibition in test [1] is 33%; in test [4] it was 89% (active). The inhibition in test [2] was 30%; in test [3], 1%. Moreover, the result in test [5], in test [6], in test [7] and in test [8] was inactive.

Turning to `O=C(Nc1cccc(-c2ccc(CN3CCC(O)CC3)cc2)c1)c1cccc(Cl)c1`, the growth inhibition is 2% in test [1] and 96% (active) in test [4]. Besides, the figures for the inhibition in test [2] and in test [3] were 11% and -11%, respectively. Moreover, the result in test [5], in test [6], in test [7] and in test [8] was inactive.

Take `O=C(NC1CCN(CC2(c3ccccc3F)CCCC2)CC1)c1ccn[nH]1`: the figures for the growth inhibition in test [1] and in test [4] were 91% (active) and 93% (active), respectively. The inhibition in test [2] was -5%; in test [3], -1%. For the same compound, the outcome in test [5], in test [6], in test [7] and in test [8] was inactive.

On to `c1ccc2c(C3CCN(CCCCOc4ccc5c(c4)CCN(C4CCC4)CC5)CC3)c[nH]c2c1`, for which the values for the growth inhibition in test [1] and in test [4] were 100% (active) and 102% (active), respectively. The inhibition in test [2] was 80% (active); in test [3] it was -3%. Further, the result in test [5], in test [6], in test [7] and in test [8] was inactive.

Consider `COCCNCc1ccc(-c2ccc(CNc3ccc4ncccc4c3)cc2)cc1`, for which the growth inhibition in test [1] is 4%; in test [4], 85% (active). The figures for the inhibition in test [2] and in test [3] were 41% and -4%, respectively. In addition, the result in test [5], in test [6], in test [7] and in test [8] was inactive.

With `CNC(=O)C1Cc2c([nH]c3c(C)cccc23)C2(N1)C(=O)Nc1ccc(OC(F)(F)F)cc12` (centres undefined), the results for the growth inhibition in test [1] and in test [4] were 50% (active) and 100% (active), respectively. Moreover, the figures for the inhibition in test [2] and in test [3] were -7% and -3%, respectively. The result in test [5], in test [6], in test [7] and in test [8] was inactive.

For `CCCCCCCC(=O)N[C@@H](Cc1ccccc1)C(=O)N[C@H](C(=O)O)C(C)C` (Octanoyl-Phe-Val-OH), the growth inhibition is -7% in test [1] and 89% (active) in test [4]. The inhibition in test [2] was -8%; in test [3] it was 2%. In addition, the outcome in test [5], in test [6], in test [7] and in test [8] was inactive.

For `O=C(Nc1ccc2c(c1)CCN2C1CCN(Cc2ccc(F)cc2Cl)C1)c1ccco1` (centres undefined), the growth inhibition is 96% (active) in test [1] and 97% (active) in test [4]. The inhibition was 4% in test [2] and 2% in test [3]. The outcome in test [5], in test [6], in test [7] and in test [8] was inactive.

Take `Cc1cc(O)c2c3c1C(=O)C=C1C3c3c(c(O)cc(O)c3C(=O)C1(C)C)C2=O` (centres undefined): the values for the growth inhibition in test [1] and in test [4] were 46% and 98% (active), respectively. Also, the inhibition is 45% in test [2] and -3% in test [3]. The outcome in test [5], in test [6], in test [7] and in test [8] was inactive.

On to `CCC(C)NS(=O)(=O)c1ccc2nc(Nc3ccc(C)c(Cl)c3)n(C(C)C(C)C)c2c1` (centres undefined), for which the growth inhibition in test [1] and in test [4] was 98% (active) throughout. Also, the inhibition was 22% in test [2] and 1% in test [3]. Moreover, the outcome in test [5], in test [6], in test [7] and in test [8] was inactive.

As for `Cc1cccc2[nH]c(-c3cccc(-c4cccc(CNCc5ccccc5)c4)c3)nc12`, the growth inhibition is 56% (active) in test [1] and 101% (active) in test [4]. Besides, the results for the inhibition in test [2] and in test [3] were 3% and -1%, respectively. The result in test [5], in test [6], in test [7] and in test [8] was inactive.

In the case of `NC(N)=NN=Cc1ccc2ccc3ccccc3c2c1`, the growth inhibition in test [1] was 89% (active); in test [4], 101% (active). Moreover, the inhibition in test [2] was 34%; in test [3], 5%. Besides, the outcome in test [5], in test [6], in test [7] and in test [8] was inactive.

For `C=Cc1cc(NC(=O)N2CCc3cc(OC)c(C(F)(F)F)cc32)cc(-c2cccnc2)c1`, the growth inhibition was 20% in test [1] and 92% (active) in test [4]. The inhibition is 7% in test [2] and -2% in test [3]. Also, the result in test [5], in test [6], in test [7] and in test [8] was inactive.

As for `Cc1ccc(NC(=O)NC2CCN(CCC(NC(=O)Cc3ccccc3)c3ccc(Cl)c(Cl)c3)CC2)cc1` (centres undefined), the growth inhibition in test [1] is 2%; in test [4], 100% (active). Besides, the inhibition in test [2] was 16%; in test [3] it was -1%. Also, the outcome in test [5], in test [6], in test [7] and in test [8] was inactive.
